Outcome and AC50 data for 16 compounds are collected here from PubChem BioAssay (EPA / NIEHS).

The source made the active and inactive calls. How the source made its calls: active means hit-call score of the fitted dose curve at least 0.9, where 1 is the maximum; inactive means score below 0.9.

Usually AC50 stands for the concentration at which the activity in the assay is half-maximal.

Read-out in the experiment: Ezrin (EZR), EZR (gene 7430)
Briefly: LTEA_HepaRG_EZR: Life Technologies and Expression Analysis (LTEA) Assay for Ezrin (EZR) using HepaRG (AID 2283491). The note with it: mRNA level, 48 h; actives raise or lower the signal. As for the experimental part: It is a marker of Cellular remodeling.Data from the assay component LTEA_HepaRG_EZR was analyzed into 1 endpoint. This assay endpoint, LTEA_HepaRG_EZR, was analyzed with bidirectional fitting relative to DMSO as the negative control and baseline of activity. Using a type of inducible reporter, measures of mRNA induction for gain or loss-of-signal activity can be used to understand regulation of transcription factor activity. To generalize the intended target to other relatable targets, this assay endpoint is annotated to the membrane protein intended target family, where the subfamily is Cellular remodeling.
A total of 1060 chemcials from the ToxCast library were tested in eight-point concentration-response experiments. Cell culture and cytotoxicity assays were conducted at Thermo Fisher Scientific's Custom Services facility (Madison, WI). A single lot of human HepaRG cells (Thermo Fisher Scientific, Frederick, MD) was used for the cell culture experiments. 96-well format collagen type I coated plates of human HepaRG cells were prepared using established methods. Briefly, cryopreserved HepaRG cells were thawed, plated at a density of approximately 100,000 cells/well in HepaRG Thaw, Plate, and General Purpose media (HPRG770, Thermo Fisher Scientific), and incubated for 48 hours. 0.5% DMSO was selected as vehicle control to balance the requisite need of DMSO in HepaRG cultures to maintain differentiation (for example, baseline metabolism, proportions of hepatocytes vs. cholangiocytes), while enabling further hepatic receptor pathway activation (for example, PXR and CAR) in response to chemical exposure. 48 hours after plating, the culture medium was replaced with HepaRG Serum-Free Incudtion Media. Cells were exposed to each test chemical in duplicate and maintained in CO2 incubators for another 48 hours. Chemical plates were thawed to room temperature and 200x concentrations of treatment groups were prepared. 8-point conentration-reponse curves were made with the highest exposure at 100 uM, followed by half-log dilutions, all in 0.5% DMSO. Each test plate contained variouse controls, induction positive controls (1mM phenobarbital), cytotoxicity positive controls ([…] aflatoxin B1), vehicle controls (0.5% DMSO), and total lysis controls (0.5% DMSO). Cell morphology images were taken using an Essen IncuCyte FLR automated microscope, with six 96-well plates imaged in about 24 minutes. Images were captured and exported and JPEG files. Spent culture media was transfered to black-well plates for the LDH assay, and remaining media was sorted at -80 C for later use. Cells were treated with RLT buffer and frozen until shipped for gene expression analysis. Total RNA was isolated from the cell suspension in 75 uL of Buffer RLT (Qiagen, Germantown, MD 20874) by Quintiles/Expression Analysis (Durham, NC) using a custom isolation procedure. Total RNA from each plate well was transferred to a preamplification plate. Fluidigm's 96.96 Dynamic ArrayTM (Fluidigm, Amsterdam, the Netherlands) technology was used for gene expression analyses by quantitative reverse transcription polymerase chain reaction (qRT-PCR, performed by Quintiles/Expression Analysis, Durham, NC)89. Standard TaqManTM Assays (Applied Biosystems/ThermoFisher Scientific, Foster City, CA) were used to assess the expression of 93 genes selected based on their selectivity and sensitivity to important hepatic receptors known to be modulated by environmental chemicals; importance in human hepatocyte functionality; and hepatotoxicity. Three "housekeeping" endogenous control genes were also included and used for normalization: actin beta (ACTB), Glyceraldehyde 3 phosphate dehydrogenase (GAPDH) and RNA Polymerase II Subunit A (POLR2A). qRT-PCR was conducted according to the manufacturer's protocol.
Take `O=C1NS(=O)(=O)c2ccccc21`: the call was inactive.
Still for that read-out and setting: for `CS(=O)(=O)c1ccc([C@@H](CC2CCCC2)C(=O)Nc2cnccn2)cc1Cl` the value was “inactive”.
`Cc1[nH]nc2c1N=C(c1ccccc1Cl)c1cc([N+](=O)[O-])ccc1N2`: the AC50 was 1.38 µM (active).
Turning to `CCCCC(CC)C(=O)O` (stereo unspecified), the compound was called inactive.
The same measure, in the same setting: for `N=C(N)c1ccc(OCCCCCOc2ccc(C(=N)N)cc2)cc1` the value was “inactive”.
Still for that read-out and setting: for `CN(Cc1cnc2nc(N)nc(N)c2n1)c1ccc(C(=O)N[C@@H](CCC(=O)O)C(=O)O)cc1` the value was “inactive”.
As to `CCCCc1oc2ccccc2c1C(=O)c1cc(I)c(OCCN(CC)CC)c(I)c1`, the AC50 was 58.2 µM (active).
Regarding `CCC(C)c1ccccc1O` (stereo unspecified), the result was inactive.
Still for that read-out and setting: for `O=C(CCCN1CCC(O)(c2ccc(Cl)cc2)CC1)c1ccc(F)cc1` the value was “inactive”.
Same read-out and setting: for `OCC(CO)(CBr)CBr` the value was “inactive”; for `O=C(c1ccccc1)c1ccccc1`, “inactive”.
On the same count and under the same terms, in the case of `CCCCCCCCCCCCOS(=O)(=O)O` it was “inactive”.
In the case of `CCCCC=O`, the result was inactive.
On the same count and under the same terms, for `CN(C)CCOC(c1ccccc1)c1ccccc1` the value was “inactive”; for `CCCCCCCCCCCCCCC`, “inactive”.
For `CC(=O)Nc1ccc(O)cc1`, the compound was classed as inactive.
